# A3G deaminase – inhibitors of human APOBEC3G DNA deaminase; Q9HC16; recombinant A3G, ssDNA deamination FAM/TAMRA fluorescence; inhibition, % at 20 µM; 0.28% of 330,000 active; AID 493012;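 active means inhibition of at least 40% at 20 µM, with no more than 30% in the related APOBEC3A deaminase screen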;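 further: plate controls were DMSO wells with A3G for no effect and wells lacking A3G enzyme for full effect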
# Target sequence (Q9HC16 whole entry, looked up): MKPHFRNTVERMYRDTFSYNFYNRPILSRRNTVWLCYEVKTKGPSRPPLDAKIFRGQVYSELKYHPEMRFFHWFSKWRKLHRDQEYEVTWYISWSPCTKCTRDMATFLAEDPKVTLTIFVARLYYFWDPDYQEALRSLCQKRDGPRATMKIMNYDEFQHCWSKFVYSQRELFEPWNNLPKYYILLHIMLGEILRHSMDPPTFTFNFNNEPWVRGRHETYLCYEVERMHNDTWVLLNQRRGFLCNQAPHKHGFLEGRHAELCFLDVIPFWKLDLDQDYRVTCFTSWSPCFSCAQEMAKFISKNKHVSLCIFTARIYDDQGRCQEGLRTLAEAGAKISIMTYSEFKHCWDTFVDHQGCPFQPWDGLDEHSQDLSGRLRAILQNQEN
# PfGluPho inh – PfG6PD (Plasmodium falciparum) enzyme inhibition; 0.78% of 350,000 active; PfGluPho enzyme, NADPH resazurin-diaphorase fluorescence; inhibition, % at 20 µM;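 active means inhibition reaching at least a set limit at 20 µM in the primary screen, cut at about 59% in these data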;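 further: 0% = DMSO wells with substrate and 100% = DMSO wells lacking glucose-6-phosphate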
# A3A deaminase – blocks human APOBEC3A ssDNA deamination; P31941; recombinant A3A, FAM/TAMRA ssDNA deamination fluorescence; inhibition, % at 20 µM; 0.41% of 330,000 active; AID 493011;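 active means at least 40% inhibition at 20 µM here, with at most 30% in a related deaminase screen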;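 further: plate controls were A3A with DMSO for no effect and wells lacking A3A enzyme for full effect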
# Target sequence (P31941 whole entry, looked up): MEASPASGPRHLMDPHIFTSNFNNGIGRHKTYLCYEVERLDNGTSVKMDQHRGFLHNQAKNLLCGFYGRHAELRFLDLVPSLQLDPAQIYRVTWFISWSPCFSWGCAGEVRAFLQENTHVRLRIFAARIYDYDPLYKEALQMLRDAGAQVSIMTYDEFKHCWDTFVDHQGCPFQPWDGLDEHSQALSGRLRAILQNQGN
# CR mimetic SO – caloric restriction mimetics inhibiting age-related superoxide in yeast. S. cerevisiae aged cells, superoxide DHE fluorescence; hits give low values. superoxide response (% of plate mean), % at 10 µM. 0.18% of 330,000 active;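 active means superoxide response under a set limit, about three screen SD below normal, cut at about 65% in these data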;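 further: yeast aged for seven days with compound at 30 °C before DHE staining; 100% = average MFI of all compound-treated wells on the plate with controls excluded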
# PfM18AAP inh – blocks P. falciparum M18 aspartyl aminopeptidase. 1.2% of 290,000 active. inhibition, % at 7.35 µM. recombinant PfM18AAP, H-Glu-NHMec fluorogenic cleavage;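 active means inhibition above the campaign mean inhibition over all tested compounds plus 3 SD, cut at about 28% in these data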;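 further: 0% = plate median of test compound wells and 100% = 2 mM ZnCl2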
# Superoxide pick – confirmation of caloric restriction mimetics inhibiting yeast age-related superoxide. 1% of 850 active. AID 434994. shares compounds with CR mimetic SO. superoxide response (% of plate), % at 10 µM. S. cerevisiae aging, superoxide DHE fluorescence; hits give low values;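 active means superoxide signal below 65% of the plate average of sample wells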;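 further: cells aged with compound for 7 days at 30 degrees C before staining; 100% equals mean DHE fluorescence of all compound wells on the plate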
# DHE fluor count – compound alters DHE oxidation or fluorescence in yeast. fluorescence response, % at 10 µM. S. cerevisiae BY4741, flow cytometry; hits give low values. AID 435000. shares compounds with CR mimetic SO. 850 tested, under 10 active;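 active means fluorescence response below 15%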;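 further: percent of the mean fluorescence averaged over all compound wells on the plate; lower means stronger quenching of DHE signal or ROS scavenging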
# Active calls of the source: *; · = no result shown. In the library only some 2.4% were active in any assay of this set; here they are far more common.
SMILES,A3G deaminase,PfGluPho inh,A3A deaminase,CR mimetic SO,PfM18AAP inh,Superoxide pick,DHE fluor count
Cc1cc(C)n2nc(-c3ccccc3)c(-c3ccccc3)c2n1,-1,10,0,93,-6,95,92
CCCc1cc(=O)n2[nH]c(-c3ccc(Cl)cc3)cc2n1,-6,25,-5,100,-1,108,124
COc1cc(CCC(=O)Nc2nccs2)cc(OC)c1OC,-5,-1,-4,100,-1,·,·
CC1CCN(S(=O)(=O)c2ccc(C(=O)Nc3nnc(C4CC4)o3)cc2)CC1,-1,-25,7,83,-3,87,98
S=c1[nH]ncn1/N=C/c1cccs1,14,23,-2,94,22,·,·
COc1ccc(CN2CCN(Cc3cccc(Oc4ccccc4)c3)CC2)c(OC)c1OC,-7,9,-2,101,4,·,·
COc1ccc2nc(Nc3nc(C)c(CCC(C)C)c(=O)[nH]3)nc(C)c2c1,-2,-18,-2,65*,0,122,108
CCC(=O)N(c1nnc(SC(C)C(=O)Nc2ccc(N3CCOCC3)cc2)s1)C1CC1 (stereo unspecified),·,16,·,·,·,·,·
Cn1c(-c2ccsc2)c(-c2cccs2)c2cc(Br)ccc21,-7,-11,-1,92,·,·,·
Cc1ccc(Nc2nc(-c3ccc(F)cc3)cs2)nc1,10,15,-1,98,-3,·,·
Cn1cc(C2CC(c3ccccc3)=NN2C(=O)c2ccccc2)c2ccccc21 (stereo unspecified),0,4,3,59*,-2,93,103
CSc1ccccc1NC(=O)CN1CCN(c2ccccn2)CC1,-11,-10,-1,97,-4,99,101
CNC(=O)c1cc(Nc2nnc(-c3ccc(C)c(S(N)(=O)=O)c3)c3ccccc23)ccc1OC,-3,12,-3,58*,-3,115,111
Cc1cccc(C(=O)NC(=S)NCc2ccccc2)c1,-11,-4,-8,92,·,·,·
COc1ccc(NC(=O)CN2CCN(c3ccccn3)CC2)cc1Cl,-3,-4,5,55*,-4,99,97
CCOc1cccc(N)c1,-13,14,-5,131,·,·,·
CCCCSCc1nc2nc(Cl)c(Cl)nc2[nH]1,·,15,·,·,·,·,·
CN(CC(=O)Nc1cccc(S(=O)(=O)NC2=NCCC2)c1)Cc1ccccc1Cl,-2,-2,-3,88,·,·,·
CCCC(C)Sc1nc2c([nH]1)c(=S)n(C)c(=O)n2C (stereo unspecified),·,-16,·,·,·,·,·
COc1ccc2c(C)cc(SCC(=O)c3ccc4c(c3)OCO4)nc2c1,1,5,12,64*,11,94,95
CCN(CC)C(=O)CCn1nc(-c2ccc(C)cc2)c2ccccc2c1=O,-2,-14,-6,37*,11,100,94
Cc1c(F)cccc1NS(=O)(=O)c1ccccc1C#N,0,10,0,90,-3,105,92
O=C(COC(=O)/C=C/c1ccc(F)cc1)NC1CCCCCC1,18,-16,0,117,·,·,·
OCCOCCN1CCN(C2=Nc3ccccc3Sc3ccccc32)CC1,-7,-4,0,101,5,·,·
COC(=O)C1CN(C(=O)COc2ccc(Cl)cc2Cl)c2ccccc2O1 (stereo unspecified),-8,22,-3,78,3,·,·
SMILES,A3G deaminase,PfGluPho inh,A3A deaminase,CR mimetic SO,PfM18AAP inh,Superoxide pick,DHE fluor count
COC(=O)[C@@]1(Cc2ccc(F)cc2)[C@H]2c3cc(C(=O)N4CCCC4)n(CCO)c3C[C@H]2CN1C(=O)c1ccccc1,-15,-6,-5,104,-4,·,·
CC1Oc2cc3oc4c(O)c(O)ccc4c(=O)c3c(O)c2C1(C)C (stereo unspecified),-9,10,-5,149,·,·,·
CCC1C(=O)N=C(SCC(=O)Nc2ccc(C)cc2)N(c2ccccc2)C1=O (stereo unspecified),-9,-17,-2,102,-4,·,·
CSc1ncc(Cl)c(C(=O)Nc2cccc(C)c2)n1,-6,-1,-3,96,1,101,90
COc1ccccc1NC(=O)CCc1nnc2ccc(NCc3ccco3)nn12,1,-5,9,84,17,·,·
COc1ccccc1NC(=O)CSc1ccc(-c2ccccn2)nn1,-4,22,-3,113,7,101,97
Cn1c(=S)[nH]c(=O)c2ncc(=O)[nH]c21,-4,13,0,63*,5,103,91
Cc1cc(-c2n[nH]c(=S)n2Cc2ccco2)nn1C,24,30,-8,65*,14,102,98
CC(C)Cc1nnc(NC(=O)c2cc([N+](=O)[O-])ccc2N2CCOCC2)s1,-5,5,17,105,0,·,·
CCC(C)N(C(=O)COC(=O)c1ccc(N)c([N+](=O)[O-])c1)C1CCS(=O)(=O)C1 (stereo unspecified),·,5,·,·,·,·,·
OC(COCC(F)(F)C(F)(F)C(F)(F)C(F)F)Cn1c2ccc(Cl)cc2c2cc(Cl)ccc21 (stereo unspecified),-9,25,-3,97,-2,109,93
COc1cc(NC(=O)NCC2CCN(Cc3ccccc3Cl)CC2)cc(OC)c1OC,-9,-6,-6,41*,-4,101,93
Cc1ccc(C(=O)n2c3ccccc3c3ccccc32)cc1,-7,30,-3,91,4,·,·
Cc1ccc(N(Cc2ccccc2)C(=O)Cc2ccc(S(=O)(=O)N3CCOCC3)s2)cc1,-11,18,-1,·,·,·,·
O=C(C1CCCO1)N1CCN(c2c3c(nc4cc(-c5ccc(F)cc5)nn24)CCC3)CC1 (stereo unspecified),-1,-1,3,63*,0,98,103
Cc1ccc(C)c(C(=O)C(C)OC(=O)CN2C(=O)NC3(CC(C)CC(C)(C)C3)C2=O)c1 (stereo unspecified),-3,11,-3,110,2,·,·
CN(C(=O)CSc1nc(O)cc(=O)n1-c1ccccc1F)c1ccccc1,-7,-6,-4,50*,0,107,107
Fc1ccc(Cn2nnc3ccccc32)cc1,-9,-8,0,64*,-15,94,93
O=S(=O)(NC1CCCC1)c1ccccc1Cl,-11,-16,-4,106,-4,·,·
COC(=O)[C@@]12CCCCN1[C@H](c1ccc(-c3ccc(OC)cc3)c(OC)c1)[C@@H]1C(=O)N(C)C(=O)[C@@H]12,-10,13,-1,103,·,·,·
CC(C)c1ccc(NC(=O)CN2CCN(c3ccccn3)CC2)cc1,-5,5,-3,85,0,89,93
COc1ccc(/C=C/C(=O)NC2CCN(Cc3ccccc3)CC2)cc1OC,-1,-15,3,102,-4,·,·
